The whole screen tested about 5,500 compounds, of which about 2,000 (36%) were called active. Inconclusive results (about 18%) are left out. No stated cut-off is given here; in the data, active means normalized growth mostly below about 0.91 (no sharp cut-off); inconclusive means no clear call, values can overlap the other calls; inactive means mostly above about 0.92. The list shows a part of the results.
Assay: chemical genetic growth profiling, strain panel (AID 1159580);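 further: tested at 20 µM; growth read once vehicle control cultures reached saturation at 30 °C; 1 = growth at the plate median or of vehicle wells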
Conditions: growth OD

Measured: normalized growth

CC(=O)O[C@H]1C[C@@H](OC(C)=O)C(C)(C)C2CC(=O)[C@]3(C)C(CC[C@@]4(C)[C@H](C(=O)O)OC(=O)C5OC543)[C@]21C (stereo partly specified)
inactive: S. cerevisiae deletion strains, locus YJR066W, strain TOR1, stronger effect = lower value 0.96 | S. cerevisiae deletion strains, locus YKL009W, strain mrt4, stronger effect = lower value 0.996 | S. cerevisiae deletion strains, locus YKL068W, stronger effect = lower value 0.988 | S. cerevisiae deletion strains, locus YKL085W, strain MDH1 (second series), stronger effect = lower value 1 | S. cerevisiae deletion strains, locus YKL085W, strain MDH1, stronger effect = lower value 1 | S. cerevisiae deletion strains, locus YKL160W, strain elf1, stronger effect = lower value 0.99 | S. cerevisiae deletion strains, locus YKL190W, strain CNB1, stronger effect = lower value 0.987 | S. cerevisiae deletion strains, locus YKR001C, strain vps1, stronger effect = lower value 1.01 | S. cerevisiae deletion strains, locus YKR026C, strain gcn3, stronger effect = lower value 1 | S. cerevisiae deletion strains, locus YKR091W, strain srl3, stronger effect = lower value 0.978 | S. cerevisiae deletion strains, locus YLL001W, strain dnm1, stronger effect = lower value 1 | S. cerevisiae deletion strains, locus YLL026W, stronger effect = lower value 0.981 | S. cerevisiae deletion strains, locus YLL041C, strain sdh2, stronger effect = lower value 0.989 | S. cerevisiae deletion strains, locus YLR027C, strain aat2, stronger effect = lower value 1 | S. cerevisiae deletion strains, locus YLR039C, strain RIC1, stronger effect = lower value 1.06 | S. cerevisiae deletion strains, locus YLR058C, strain SHM2, stronger effect = lower value 0.985 | S. cerevisiae deletion strains, locus YLR102C, strain apc9, stronger effect = lower value 1 | S. cerevisiae deletion strains, locus YLR113W, strain HOG1, stronger effect = lower value 0.968 | S. cerevisiae deletion strains, locus YLR221C, strain rsa3, stronger effect = lower value 1.01 | S. cerevisiae deletion strains, locus YLR258W, strain gsy2, stronger effect = lower value 0.995 | S. cerevisiae deletion strains, locus YLR262C, strain YPT6 (second series), stronger effect = lower value 0.978 | S. cerevisiae deletion strains, locus YLR262C, strain YPT6, stronger effect = lower value 1.05 | S. cerevisiae deletion strains, locus YLR268W, strain sec22, stronger effect = lower value 0.954 | S. cerevisiae deletion strains, locus YLR320W, strain mms22, stronger effect = lower value 1.02 | S. cerevisiae deletion strains, locus YLR342W, strain FKS1 (second series), stronger effect = lower value 0.972 | S. cerevisiae deletion strains, locus YLR342W, strain FKS1, stronger effect = lower value 1.01 | S. cerevisiae deletion strains, locus YLR357W, strain rsc2, stronger effect = lower value 1 | S. cerevisiae deletion strains, locus YLR370C, strain arc18, stronger effect = lower value 0.981 | S. cerevisiae deletion strains, locus YLR371W, strain rom2, stronger effect = lower value 0.985 | S. cerevisiae deletion strains, locus YLR384C, strain iki3, stronger effect = lower value 0.998 | S. cerevisiae deletion strains, locus YLR418C, strain cdc73, stronger effect = lower value 1.07 | S. cerevisiae deletion strains, locus YML016C, strain PPZ1, stronger effect = lower value 0.976 | S. cerevisiae deletion strains, locus YML032C, strain rad52, stronger effect = lower value 0.981 | S. cerevisiae deletion strains, locus YML120C, strain ndi1, stronger effect = lower value 0.993 | S. cerevisiae deletion strains, locus YML124C, strain tub3, stronger effect = lower value 0.989 | S. cerevisiae deletion strains, locus YMR058W, strain fet3, stronger effect = lower value 0.982 | S. cerevisiae deletion strains, locus YMR078C, strain ctf18, stronger effect = lower value 0.975 | S. cerevisiae deletion strains, locus YMR125W, strain sto1, stronger effect = lower value 0.98 | S. cerevisiae deletion strains, locus YMR129W, stronger effect = lower value 0.976 | S. cerevisiae deletion strains, locus YMR205C, strain PFK2, stronger effect = lower value 1.01 | S. cerevisiae deletion strains, locus YMR223W, strain ubp8, stronger effect = lower value 0.993 | S. cerevisiae deletion strains, locus YMR231W, strain pep5, stronger effect = lower value 0.991 | S. cerevisiae deletion strains, locus YMR307W, strain GAS1, stronger effect = lower value 0.984 | S. cerevisiae deletion strains, locus YNL067W, strain RPL9B, stronger effect = lower value 1.04 | S. cerevisiae deletion strains, locus YNL071W, strain lat1, stronger effect = lower value 1.01 | S. cerevisiae deletion strains, locus YNL128W, strain TEP1, stronger effect = lower value 0.951 | S. cerevisiae deletion strains, locus YNL153C, strain GIM3, stronger effect = lower value 1.02 | S. cerevisiae deletion strains, locus YNL183C, strain NPR1, stronger effect = lower value 0.972 | S. cerevisiae deletion strains, locus YNL209W, strain ssb2, stronger effect = lower value 0.982 | S. cerevisiae deletion strains, locus YNL233W, strain BNI4, stronger effect = lower value 1.03 | S. cerevisiae deletion strains, locus YNL248C, strain rpa49, stronger effect = lower value 0.964 | S. cerevisiae deletion strains, locus YNL250W, strain rad50, stronger effect = lower value 0.993 | S. cerevisiae deletion strains, locus YNL271C, strain bni1, stronger effect = lower value 0.996 | S. cerevisiae deletion strains, locus YNL298W, strain CLA4, stronger effect = lower value 0.99 | S. cerevisiae deletion strains, locus YNL307C, strain MCK1, stronger effect = lower value 0.999 | S. cerevisiae deletion strains, locus YNL322C, strain KRE1 (second series), stronger effect = lower value 1.01 | S. cerevisiae deletion strains, locus YNR049C, strain mso1, stronger effect = lower value 0.972 | S. cerevisiae deletion strains, locus YNR052C, strain pop2, stronger effect = lower value 1.03 | S. cerevisiae deletion strains, locus YOL012C, strain htz1 0.975 | S. cerevisiae deletion strains, locus YOL147C, strain pex11, stronger effect = lower value 0.992 | S. cerevisiae deletion strains, locus YOR001W, strain rrp6, stronger effect = lower value 1.01 | S. cerevisiae deletion strains, locus YOR061W, strain CKA2, stronger effect = lower value 0.964 | S. cerevisiae deletion strains, locus YOR069W, strain VPS5, stronger effect = lower value 0.99 | S. cerevisiae deletion strains, locus YOR070C, strain gyp1, stronger effect = lower value 1 | S. cerevisiae deletion strains, locus YOR080W, strain dia2, stronger effect = lower value 0.983 | S. cerevisiae deletion strains, locus YOR083W, strain WHI5, stronger effect = lower value 1.01 | S. cerevisiae deletion strains, locus YOR106W, strain vam3, stronger effect = lower value 0.982 | S. cerevisiae deletion strains, locus YOR136W, strain idh2, stronger effect = lower value 0.985 | S. cerevisiae deletion strains, locus YOR144C, strain elg1, stronger effect = lower value 0.994 | S. cerevisiae deletion strains, locus YOR184W, strain ser1, stronger effect = lower value 0.968 | S. cerevisiae deletion strains, locus YOR231W, strain MKK1, stronger effect = lower value 1.02 | S. cerevisiae deletion strains, locus YOR265W, strain rbl2, stronger effect = lower value 1 | S. cerevisiae deletion strains, locus YOR270C, strain vph1, stronger effect = lower value 1.02 | S. cerevisiae deletion strains, locus YOR290C, strain snf2, stronger effect = lower value 0.969 | S. cerevisiae deletion strains, locus YOR316C, strain cot1, stronger effect = lower value 0.986 | S. cerevisiae deletion strains, locus YPL051W, strain arl3, stronger effect = lower value 0.99 | S. cerevisiae deletion strains, locus YPL078C, strain atp4, stronger effect = lower value 0.985 | S. cerevisiae deletion strains, locus YPL106C, strain sse1, stronger effect = lower value 1 | S. cerevisiae deletion strains, locus YPL240C, strain hsp82, stronger effect = lower value 0.993 | S. cerevisiae deletion strains, locus YPL256C, strain CLN2, stronger effect = lower value 1.01 | S. cerevisiae deletion strains, locus YPR119W, strain clb2, stronger effect = lower value 0.994 | S. cerevisiae deletion strains, locus YPR141C, strain kar3, stronger effect = lower value 0.986 | S. cerevisiae deletion strains, locus YPR163C, strain tif3, stronger effect = lower value 0.998 | S. cerevisiae deletion strains, locus YPR167C, strain met16, stronger effect = lower value 0.988 | S. cerevisiae deletion strains, strain wtn01, stronger effect = lower value 0.983 | S. cerevisiae strains, strain wild type, stronger effect = lower value 0.974
